Laboratory results taken from the supplement of paper PMC13380429.

What was measured:
[1] = test system: Vero E6 infected with SARS-CoV-2; experiment: morphology score (similarity to uninfected cells); higher = more like uninfected cells; conditions: 24 h
[2] = test system: Vero E6 infected with SARS-CoV-2; experiment: SARS-CoV-2 infection rate relative to infected DMSO; higher = more infection, active = 60 or less; conditions: 24 h

SMILES | morphology score [1] | SARS-CoV-2 infection rate [2]
Nc1ncnc(Nc2ccc(Cl)cc2)n1 [chlorazanil] (10 µM) | 0.133 | 106% (inactive)
CCCCCCCCCCCCCCCC(=O)OC(C)C [isopropyl-palmitate] (10 µM) | 0.286 | 77% (inactive)
CCN(CC)CCN[C@@H](C(=O)OCCC(C)C)c1ccccc1 [camylofine-chlorhydrate] (10 µM) | 0.18 | 98% (inactive)
O=C(Nc1nc2ccc(NC(=O)C34CC5CC(CC(C5)C3)C4)cc2s1)c1ccccc1 (0.833333 µM) | -0.0802 | 105% (inactive)
Cc1ccnc2c1NC(=O)c1cccnc1N2C1CC1 [nevirapine] (10 µM) | 0.173 | 104% (inactive)
CN[C@H](C(=O)N[C@H](C(=O)N(C)[C@H](/C=C(\C)C(=O)O)C(C)C)C(C)(C)C)C(C)(C)c1ccccc1 [taltobulin] (10 µM) | -0.171 | 98% (inactive)
CC(C)(C)NC[C@H](O)COc1nsnc1N1CCOCC1 [timolol] (10 µM) | -0.002 | 98.5% (inactive)
CC(C)CC(N)=O [isovaleramide] (10 µM) | 0.0817 | 104% (inactive)
CCCN(CCC)S(=O)(=O)c1ccc(C(=O)O)cc1 [probenecid] (10 µM) | -0.0854 | 106% (inactive)
Nc1nc(=O)n([C@@H]2O[C@H](CO)[C@@H](O)[C@@H]2F)cc1I [fiacitabine] (10 µM) | -0.0647 | 111% (inactive)
CSCC[C@H](NC(=O)[C@H](CC(C)C)NC(=O)CNC(=O)[C@H](Cc1ccccc1)NC(=O)[C@H](Cc1ccccc1)NC(=O)[C@H](CCC(N)=O)NC(=O)[C@H](CCC(N)=O)NC(=O)[C@@H]1CCCN1C(=O)[C@H](CCCCN)NC(=O)[C@@H]1CCCN1C(=O)[C@@H](N)CCCN=C(N)N)C(N)=O [substance-P] (10 µM) | -0.0435 | 114% (inactive)
CC(C)(C)NCC(O)COc1cccc2[nH]c(=O)[nH]c12 (stereo not drawn) (10 µM) | 0.0723 | 103% (inactive)
COc1cc2c(cc1OC)-c1c(C)c3ccc(OC)c(OC)c3c[n+]1CC2 [dehydrocorydaline] (10 µM) | 0.0289 | 104% (inactive)
CC1(C)S[C@@H]2[C@H](NC(=O)[C@H](NC(=O)N3CCN(S(C)(=O)=O)C3=O)c3ccccc3)C(=O)N2[C@H]1C(=O)O [mezlocillin] (10 µM) | 0.0709 | 97% (inactive)
Fc1ccc(-n2cc(CCCCN3CCC4(CC3)OCc3ccccc34)c3ccccc32)cc1 [siramesine] (0.833333 µM) | 0.0919 | 94.5% (inactive)
NC(=O)CC[C@H](N)C(=O)O [L-glutamine] (10 µM) | 0.278 | 94% (inactive)
c1ccc(C2CN3CCSC3=N2)cc1 (stereo not drawn) [tetramisole] (10 µM) | 0.191 | 104% (inactive)
Cc1cc2nc3c(=O)[nH]c(=O)nc-3n(C)c2cc1C=O (10 µM) | 0.102 | 100% (inactive)
CCCCCCCCCCCCCCCC(=O)OC(CC(=O)[O-])C[N+](C)(C)C (stereo not drawn) [palmitoylcarnitine] (0.833333 µM) | -0.0181 | 106% (inactive)
CCN(CC)CCCC(C)Nc1nc(C)cc(Nc2ccc3nc(C)cc(N)c3c2)n1 (stereo not drawn) (10 µM) | -0.115 | 110% (inactive)

SMILES | morphology score [1] | SARS-CoV-2 infection rate [2]
C[N+]1(C)CCC(OC(=O)C(O)(c2ccccc2)C2CCCC2)C1 (stereo not drawn) [glycopyrrolate] (10 µM) | 0.122 | 107% (inactive)
CS(=O)(=O)c1ccc(-c2cc(Br)sc2-c2ccc(F)cc2)cc1 (10 µM) | 0.0351 | 104% (inactive)
c1cc(Cc2cnc[nH]2)ccn1 [immethridine] (10 µM) | 0.158 | 109% (inactive)
O=C1O[C@H](CO)[C@@H](O)[C@H](O)[C@H]1O [gluconolactone] (10 µM) | 0.0736 | 98% (inactive)
COc1cc2ncn(-c3cc(OCc4ccccc4C(F)(F)F)c(C(N)=O)s3)c2cc1OC (10 µM) | -0.0651 | 106% (inactive)
c1ccc2nc(C3=NCCN3)ccc2c1 (10 µM) | 0.125 | 93% (inactive)
CCO[C@H]1O[C@@H]2O[C@@]3(C)CC[C@H]4[C@H](C)CC[C@@H]([C@H]1C)[C@@]24OO3 [artemotil] (10 µM) | -0.085 | 113% (inactive)
c1ccc(-c2oc3ncnc(NC[C@@H]4CCCO4)c3c2-c2ccccc2)cc1 (10 µM) | 0.0044 | 106% (inactive)
CO[C@@]1(NC(=O)C2SC(=C(C(N)=O)C(=O)O)S2)C(=O)N2C(C(=O)O)=C(CSc3nnnn3C)CS[C@@H]21 (stereo partly drawn) [cefotetan] (10 µM) | 0.104 | 98% (inactive)
COC(=O)C1=C(C)NC(C)=C([N+](=O)[O-])[C@@H]1c1ccccc1C(F)(F)F (racemic) (10 µM) | 0.192 | 91.8% (inactive)
COC(=O)c1ccc(N2CCN(C)CC2)c(NC(=O)c2cccc(OC)c2)c1 (10 µM) | 0.142 | 105% (inactive)
CO/N=C(\C(=O)N[C@@H]1C(=O)N2C(C(=O)O)=C(COC(N)=O)CS[C@H]12)c1ccco1 (10 µM) | 0.0841 | 98.5% (inactive)
COc1ccc(-c2csc(NC(=O)[C@H]3CCCCN3S(=O)(=O)c3ccc(C)cc3)n2)cc1 (10 µM) | 0.424 | 61.5% (inactive)
CCOC(=O)Nc1cc2c(c(N)n1)N=C(c1ccccc1)[C@H](C)N2 [mivobulin] (10 µM) | -0.0939 | 112% (inactive)
Cc1csc(S(=O)(=O)N(CC(C)C)c2cc3c(cc2OCc2ccc(C(=O)O)cc2)CCC3)n1 (10 µM) | -0.0439 | 107% (inactive)
Nc1ccc(S(N)(=O)=O)cc1 [sulfanilamide] (10 µM) | 0.0892 | 103% (inactive)
O=C(O)Cn1nnc(-c2cc(N3CCC(Oc4cc(F)ccc4Br)CC3)no2)n1 (10 µM) | 0.00994 | 104% (inactive)
COc1ccc(CC2NCCc3cc(OC)c(OC)cc32)cc1OC (stereo not drawn) [tetrahydropapaverine] (10 µM) | -0.026 | 108% (inactive)
CN(C)[C@@H]1C(O)=C(C(N)=O)C(=O)[C@@]2(O)C(O)=C3C(=O)c4c(O)ccc(Cl)c4[C@@H](O)[C@H]3C[C@@H]12 [demeclocycline] (10 µM) | 0.0306 | 96% (inactive)
Fc1ccc(CN2CCC(Nc3ccc(C(F)(F)F)nn3)CC2)cc1F (10 µM) | -0.198 | 110% (inactive)

SMILES | morphology score [1] | SARS-CoV-2 infection rate [2]
O=C(O)c1ccc2cc(-c3ccc(O)c(C45CC6CC(CC(C6)C4)C5)c3)ccc2c1 (0.833333 µM) | 0.226 | 87.5% (inactive)
CCC(C)(Oc1ccc(C2(c3ccc(OC(C)(CC)C(=O)O)cc3)CCCCC2)cc1)C(=O)O (stereo not drawn) [clinofibrate] (10 µM) | 0.0154 | 112% (inactive)
Cc1c(-c2ccc(-c3ccccc3F)cc2)nc2ccc(F)cc2c1C(=O)O [brequinar] (10 µM) | 0.115 | 95% (inactive)
CC(C)C(=O)OC[C@@]1(N=[N+]=[N-])O[C@@H](n2ccc(N)nc2=O)[C@H](OC(=O)C(C)C)[C@@H]1OC(=O)C(C)C [balapiravir] (10 µM) | 0.0882 | 88% (inactive)
CC(C)[C@@H](C)/C=C/[C@@H](C)[C@H]1CC[C@H]2/C(=C/C=C3\C[C@@H](O)CC[C@@H]3C)CCC[C@]12C [dihydrotachysterol] (10 µM) | 0.121 | 106% (inactive)
Cc1[nH]cnc1CN1CCc2c(c3ccccc3n2C)C1=O [alosetron] (10 µM) | -0.0421 | 98% (inactive)
BrC1C(Br)C(Br)C(Br)C(Br)C1Br (stereo not drawn) [1,2,3,4,5,6-hexabromocyclohexane] (10 µM) | 0.416 | 85% (inactive)
Cc1ccc(C(=O)C(C)CN2CCCCC2)cc1 (stereo not drawn) [tolperisone] (10 µM) | 0.383 | 83.5% (inactive)
CCOC(=O)C1=C(C)NC(C)=C(C(=O)OC)C1c1cccc(Cl)c1Cl (stereo not drawn) [felodipine] (10 µM) | 0.224 | 112% (inactive)
CN1C(=O)CC(C)(c2ccccc2)C1=O (stereo not drawn) [methsuximide] (10 µM) | 0.0784 | 110% (inactive)
CNCCCCOc1ccccc1Cc1ccccc1 [bifemelane] (10 µM) | 0.517 | 65% (inactive)
O=C1[O][SbH]23[O]C(=O)C([O]2)C2[O][SbH]4([O]C(=O)C([O]4)C1[O]3)[O]C2=O [antimonyl] (10 µM) | 0.138 | 99.5% (inactive)
Cc1cc(Nc2ncc(Cl)c(Nc3ccccc3S(=O)(=O)C(C)C)n2)c(OC(C)C)cc1C1CCNCC1 [ceritinib] (0.833333 µM) | 0.182 | 104% (inactive)
N#C/C(=C1/SCC(c2ccccc2Cl)S1)n1ccnc1 (stereo not drawn) [lanoconazole] (10 µM) | 0.0956 | 99.5% (inactive)
Cc1cc(O)c(C(=O)N[C@@H](C(=O)N[C@@H]2C(=O)N3C(C(=O)O)=C(CSc4nnnn4C)CS[C@H]23)c2ccc(O)cc2)cn1 [cefpiramide] (10 µM) | 0.00194 | 106% (inactive)
Cc1cc(-c2cc(OC(=O)c3ccccc3)ccc2Cl)cc2nnc(Nc3ccc(OCCN4CCCC4)cc3)nc12 (10 µM) | -0.0439 | 114% (inactive)
CCn1cc(C(=O)O)c(=O)c2ccc(-c3ccncc3)cc21 [rosoxacin] (10 µM) | 0.148 | 112% (inactive)
CC(C)(Cc1c[nH]c2ccc(Cl)cc12)NCCOc1ccccc1OCC1CC1 (0.833333 µM) | 0.193 | 110% (inactive)
COc1ccc(-c2ccc3c(N4CCOCC4)nc(N4C[C@@H](C)O[C@@H](C)C4)nc3n2)cc1CO (0.833333 µM) | 0.12 | 110% (inactive)
